Experimental data: PubChem BioAssay (NCI)
The panel holds about 79,000 compounds, 15% with a hit somewhere; the sample as a whole holds those more often. Unmarked numbers belong to inactive results. Active and inactive are the calls of the source. Cut-off read from the data, not from the text of the source: active = growth inhibition above about 70%; inactive = the rest.

Key:
[1] = NCI Yeast Anticancer Drug Screen. Data for the rad52 strain (AID 147);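 note: 0% = growth of vehicle-treated control cultures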; settings: S. cerevisiae rad52 mutant growth inhibition, stronger effect = higher value
Procedure, shortened: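 Growth of repair-deficient yeast cells was compared between compound-treated and vehicle-treated cultures to give percent inhibition.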

[2] = NCI Yeast Anticancer Drug Screen. Data for the wt1 strain (AID 149);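 note: 0% = growth of vehicle-treated wt1 cultures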; settings: S. cerevisiae wt1 strain (SPY 50644) growth inhibition, stronger effect = higher value
Procedure, shortened: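 Measured: growth of wt1 yeast under compound versus vehicle treatment, reported as inhibition.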

[3] = NCI Yeast Anticancer Drug Screen. Data for the rad50EPP+ strain (AID 151);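 note: 0% = growth of vehicle-treated control cultures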; settings: S. cerevisiae rad50 mutant strain, stronger effect = higher value
Procedure, shortened: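 Measured: growth inhibition of rad50EPP+ yeast. Reference: vehicle-treated controls. Screen uses strains with defined genetic alterations in DNA damage repair or cell cycle control.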

[4] = NCI Yeast Anticancer Drug Screen. Data for the mgt1 strain (AID 153); settings: S. cerevisiae mgt1 mutant growth inhibition, stronger effect = higher value
Procedure, shortened: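 Compounds were applied to mgt1 mutant yeast, and growth was then compared against vehicle-treated control cultures to give percent inhibition.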

[5] = NCI Yeast Anticancer Drug Screen. Data for the rad50 strain (AID 155);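 note: 0% = growth of vehicle-only cultures of the same strain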; settings: S. cerevisiae rad50 strain growth inhibition, stronger effect = higher value
Procedure, shortened: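 Growth of the mutant yeast was measured after compound exposure and referenced to vehicle-treated cultures.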

[6] = NCI Yeast Anticancer Drug Screen. Data for the mec2-1 strain (AID 157); settings: S. cerevisiae mec2-1 strain, stronger effect = higher value
Procedure, shortened: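 Compounds were applied to mec2-1 yeast cells. Their growth was then compared with that of vehicle-treated cultures to give growth inhibition.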

[7] = NCI Yeast Anticancer Drug Screen. Data for the rad14 strain (AID 159);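 note: 0% = growth of vehicle-treated control cultures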; settings: S. cerevisiae rad14 strain growth inhibition, stronger effect = higher value
Procedure, shortened: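 Here, inhibition of yeast growth was measured after compound exposure, using a strain with a genetic defect in DNA damage repair and vehicle-treated cultures as the reference.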

[8] = NCI Yeast Anticancer Drug Screen. Data for the sgs1 mgt1 strain (AID 161);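 note: 0% = growth of cultures given vehicle only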; settings: S. cerevisiae sgs1 mgt1 strain, stronger effect = higher value
Procedure, shortened: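 Yeast cells carrying a defined DNA-repair defect were exposed to test compounds. Growth inhibition was measured relative to vehicle-treated controls.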

[9] = NCI Yeast Anticancer Drug Screen. Data for the CLN2oe strain (AID 163);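 note: 0% = growth of vehicle-only control cultures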; settings: S. cerevisiae CLN2oe strain, stronger effect = higher value
Procedure, shortened: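 Cells of an engineered yeast line with disturbed cell-cycle regulation are treated with compound. Inhibition of growth is then calculated relative to the vehicle-treated reference.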

[10] = NCI Yeast Anticancer Drug Screen. Data for the cln2 rad14 strain (AID 165);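 note: 0% = growth equal to vehicle treated cultures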; settings: S. cerevisiae cln2 rad14 strain, stronger effect = higher value
Procedure, shortened: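 Strain: cln2 rad14 yeast, altered in cell cycle control and DNA damage repair. Read-out: growth inhibition vs vehicle.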

[11] = NCI Yeast Anticancer Drug Screen. Data for the bub3 strain (AID 167); settings: S. cerevisiae bub3 mutant strain, stronger effect = higher value
Procedure, shortened: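 Whole-cell yeast assay. The mutant strain was incubated with compounds, and growth inhibition was determined by comparison with vehicle-treated cells.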

[12] = NCI Yeast Anticancer Drug Screen. Data for the wt2 strain (AID 169);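 note: 0% = growth of vehicle-treated yeast cultures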; settings: S. cerevisiae wt2 strain growth inhibition, stronger effect = higher value
Procedure, shortened: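 Growth of compound-treated yeast is measured and expressed as inhibition relative to vehicle-only controls.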

[13] = NCI Yeast Anticancer Drug Screen. Data for the mlh1 strain (AID 171);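 note: 0% = growth of vehicle-treated control cultures of the same strain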; settings: S. cerevisiae mlh1 strain growth inhibition, stronger effect = higher value
Procedure, shortened: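 Test agents were incubated with yeast bearing a defined DNA damage repair or cell cycle control alteration; values are growth inhibition normalised to vehicle-treated cultures.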

[14] = NCI Yeast Anticancer Drug Screen. Data for the sgs1 strain (AID 173);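 note: 0% = growth of vehicle-only control cultures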; settings: S. cerevisiae sgs1 mutant, stronger effect = higher value
Procedure, shortened: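 Strain with an altered DNA repair or cell cycle pathway exposed to compound. Growth then measured. Value = inhibition versus vehicle control.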

[15] = NCI Yeast Anticancer Drug Screen. Data for the mlh1 rad18 strain (AID 175); settings: S. cerevisiae mlh1 rad18 strain growth inhibition, stronger effect = higher value
Procedure, shortened: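 A repair-deficient yeast strain is exposed to test compound, and growth is scored relative to vehicle-treated controls.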

[16] = NCI Yeast Anticancer Drug Screen. Data for the rad18 strain (AID 177); settings: S. cerevisiae rad18 mutant growth inhibition, stronger effect = higher value
Procedure, shortened: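 DNA-repair-defective yeast; compound treatment; growth inhibition scored against vehicle.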

[17] = at 5.0 µM (retest, dose inferred, filed as 0.5)
[18] = at 50.0 µM (retest, dose inferred, filed as 5.0)

## COc1ccc(/C=C2\SC(=S)N(/C=C/c3nc4ccccc4[nH]c3=O)C2=O)cc1OC
[1]; at 1.2 µM
  growth inhibition: 7%
[1]; at 3.7 µM
  growth inhibition: 10%
[1]; at 11.0 µM
  growth inhibition: 26%
[1]; at 33.0 µM
  growth inhibition: 61%
[1]; at 100.0 µM
  growth inhibition: 86% (active)
[2]; at 1.2 µM
  growth inhibition: 3%
[2]; at 3.7 µM
  growth inhibition: 5%
[2]; at 11.0 µM
  growth inhibition: 10%
[2]; at 33.0 µM
  growth inhibition: 40%
[2]; at 100.0 µM
  growth inhibition: 90% (active)
[3]; at 1.2 µM
  growth inhibition: 1%
[3]; at 3.7 µM
  growth inhibition: 3%
[3]; at 11.0 µM
  growth inhibition: 21%
[3]; at 33.0 µM
  growth inhibition: 50%
[3]; at 100.0 µM
  growth inhibition: 63%
[4]; at 1.2 µM
  growth inhibition: -1%
[4]; at 3.7 µM
  growth inhibition: 3%
[4]; at 11.0 µM
  growth inhibition: 30%
[4]; at 33.0 µM
  growth inhibition: 76% (active)
[4]; at 100.0 µM
  growth inhibition: 94% (active)
[5]; at 1.2 µM
  growth inhibition: -2%
[5]; at 3.7 µM
  growth inhibition: -5%
[5]; [17]
  growth inhibition: -12%
[5]; at 11.0 µM
  growth inhibition: 12%
[5]; at 33.0 µM
  growth inhibition: 61%
[5]; [18]
  growth inhibition: 46%
[5]; at 50.0 µM
  growth inhibition: 57.2%
[5]; at 100.0 µM
  growth inhibition: 85% (active)
[6]; at 1.2 µM
  growth inhibition: 3%
[6]; at 3.7 µM
  growth inhibition: 5%
[6]; [17]
  growth inhibition: -17%
[6]; at 11.0 µM
  growth inhibition: 17%
[6]; at 33.0 µM
  growth inhibition: 66%
[6]; [18]
  growth inhibition: 45%
[6]; at 50.0 µM
  growth inhibition: 68.1%
[6]; at 100.0 µM
  growth inhibition: 91% (active)
[7]; at 1.2 µM
  growth inhibition: 3%
[7]; at 3.7 µM
  growth inhibition: 4%
[7]; at 11.0 µM
  growth inhibition: 26%
[7]; at 33.0 µM
  growth inhibition: 64%
[7]; at 100.0 µM
  growth inhibition: 90% (active)
[8]; [17]
  growth inhibition: -7%
[8]; [18]
  growth inhibition: 57%
[8]; at 50.0 µM
  growth inhibition: 87% (active)
[9]; at 1.2 µM
  growth inhibition: -17%
[9]; at 3.7 µM
  growth inhibition: -11%
[9]; at 11.0 µM
  growth inhibition: 7%
[9]; at 33.0 µM
  growth inhibition: 59%
[9]; at 100.0 µM
  growth inhibition: 88% (active)
[10]; [17]
  growth inhibition: -30%
[10]; [18]
  growth inhibition: 26%
[10]; at 50.0 µM
  growth inhibition: 32.5%
[11]; at 1.2 µM
  growth inhibition: 4%
[11]; at 3.7 µM
  growth inhibition: 4%
[11]; [17]
  growth inhibition: -14%
[11]; at 11.0 µM
  growth inhibition: 19%
[11]; at 33.0 µM
  growth inhibition: 52%
[11]; [18]
  growth inhibition: 4%
[11]; at 50.0 µM
  growth inhibition: 70.3% (active)
[11]; at 100.0 µM
  growth inhibition: 85% (active)
[12]; at 1.2 µM
  growth inhibition: 1%
[12]; at 3.7 µM
  growth inhibition: 3%
[12]; at 11.0 µM
  growth inhibition: 28%
[12]; at 33.0 µM
  growth inhibition: 80% (active)
[12]; at 100.0 µM
  growth inhibition: 94% (active)
[13]; at 1.2 µM
  growth inhibition: 1%
[13]; at 3.7 µM
  growth inhibition: 5%
[13]; at 11.0 µM
  growth inhibition: 28%
[13]; at 33.0 µM
  growth inhibition: 76% (active)
[13]; at 100.0 µM
  growth inhibition: 91% (active)
[14]; at 1.2 µM
  growth inhibition: 5%
[14]; at 3.7 µM
  growth inhibition: 14%
[14]; at 11.0 µM
  growth inhibition: 43%
[14]; at 33.0 µM
  growth inhibition: 85% (active)
[14]; at 100.0 µM
  growth inhibition: 94% (active)
[15]; [17]
  growth inhibition: -11%
[15]; [18]
  growth inhibition: 33%
[15]; at 50.0 µM
  growth inhibition: 61.6%
[16]; at 1.2 µM
  growth inhibition: 10%
[16]; at 3.7 µM
  growth inhibition: 20%
[16]; at 11.0 µM
  growth inhibition: 39%
[16]; at 33.0 µM
  growth inhibition: 67%
[16]; at 100.0 µM
  growth inhibition: 85% (active)
